Laboratory results as given in PubChem BioAssay AID1851 (National Center for Advancing Translational Sciences (NCATS), 2009).
Out of some 16,000 compounds screened, about 5,700 (36%) were called active. About 24% were inconclusive and are not listed. The list shows a part of the results. Values without a mark were called inactive. The call rests on the fitted dose curve; in most records, active means well fitted curve in the direction sought with a large enough effect; inconclusive means small, poorly fitted or top-dose-only effect, or effect the other way; inactive means no such curve, though single readings can be large or run the other way.

What follows are compounds tested against Cytochrome P450 1A2 (Homo sapiens) (UniProt P05177) (assay: Cytochrome panel assay with activity outcomes). Settings: recombinant CYP, pro-luciferin dealkylation, luminescence, p450-cyp1a2; series mostly up to 57.1 µM; activity, negative = inhibition: at the top concentration.
Cytochrome P450 1A2 (Homo sapiens), sequence (P05177 whole entry, looked up): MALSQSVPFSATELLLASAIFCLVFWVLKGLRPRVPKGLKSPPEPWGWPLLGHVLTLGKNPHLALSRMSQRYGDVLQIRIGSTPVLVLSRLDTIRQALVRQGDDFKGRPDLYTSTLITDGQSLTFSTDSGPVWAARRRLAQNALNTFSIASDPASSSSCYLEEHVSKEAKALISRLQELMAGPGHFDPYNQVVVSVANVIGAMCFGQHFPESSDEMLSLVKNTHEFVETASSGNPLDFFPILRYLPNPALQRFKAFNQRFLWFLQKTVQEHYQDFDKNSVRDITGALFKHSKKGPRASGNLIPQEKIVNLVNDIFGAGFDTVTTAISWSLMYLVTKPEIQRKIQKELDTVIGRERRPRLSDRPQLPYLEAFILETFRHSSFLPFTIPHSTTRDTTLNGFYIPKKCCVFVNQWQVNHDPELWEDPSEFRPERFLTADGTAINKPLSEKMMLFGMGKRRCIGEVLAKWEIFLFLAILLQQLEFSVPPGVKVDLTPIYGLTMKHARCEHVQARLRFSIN
On the % scale 0 is the no-effect control and ±100 the full control effect.

SMILES | AC50 | activity, negative = inhibition
Cc1cc(=O)[nH]c2ccccc12 | 15800 nM (active) | –
COc1ccccc1CNC(=O)CSc1nc2nc(C)cc(C)n2n1 | – | -3.92%
COCCNc1nc(-c2ccccc2OC)nc2ccccc12 | 794 nM (active) | –
Cc1ccc(-n2[nH]c(=O)c3cccnc32)cc1 | 2510 nM (active) | –
CC(NC(=O)CCSc1nc(-c2ccco2)cc(C(F)(F)F)n1)c1ccccc1 (stereo unspecified) | 12600 nM (active) | –
COc1ccc(-c2cc3ccccc3n2CC(O)CNCCO)cc1 (stereo unspecified) | – | -21.9%
Cc1ccc(-n2c(C)nc3c(cnn3-c3ccc(F)cc3)c2=O)cc1C | 2510 nM (active) | –
O=C(C[C@@H]1C=Cc2ccccc2N1C(=O)c1ccccc1)c1ccccc1 | – | -23.2% [at 2.29 µM]
C[C@@](N)(Cc1c[nH]c2ccccc12)C(=O)O | – | -11.5% [at 11.4 µM]
CS(=O)(=O)Nc1c(O)ccc2c1CCC[C@H]2C1=NCCN1 | – | -8.28%
O=C(O)c1ccccc1/C=N\N=C1c2ccccc2-c2ccccc21 | 316 nM (active) | –
O=C(c1n[nH]c(=O)c2ccccc12)N1CCN(C2c3ccccc3-c3ccccc32)CC1 | 15800 nM (active) | –
COC(=O)c1ccccc1NC(=O)CSc1nnc(C(CO)NC(=O)c2ccccc2Cl)n1C (stereo unspecified) | – | 9.84%
CC(C)=CCC/C(C)=C/CO/N=C1/[C@H]2O[C@@H]2[C@@H](O)[C@H]2[C@H]1CCn1c(=O)n(Cc3cc4c(cc3Cl)OCO4)c(=O)n12 | – | -2.22% [at 11.4 µM]
CC(=O)[C@H]1CC[C@H]2[C@@H]3C=CC4=CC(=O)CC[C@@]4(C)[C@H]3CC[C@]12C | – | -8.55% [at 25.6 µM]
O=C(CCN1CCOCC1)Nc1ccc(F)cc1F | – | -11.8% [at 11.4 µM]
O[C@]1(c2ccccc2)c2ccccc2NC2=NCCN21 | – | -14.8% [at 11.4 µM]
Nc1c(OCC(=O)O)ccc2cc(S(=O)(=O)O)ccc12 | – | -5.41% [at 11.4 µM]
COc1ccc2c(C)cc(N3CCOCC3)nc2c1 | 2510 nM (active) | –

SMILES | AC50 | activity, negative = inhibition
CCCSc1nnc(CSc2nc3nc(C)cc(C)n3n2)o1 | – | 0.494%
COc1ccc2[nH]cc(CCNc3ncncc3-c3cccnc3)c2c1 | 316 nM (active) | –
Cc1cccc(NC(=S)NC(=O)c2cccs2)n1 | 794 nM (active) | –
COc1cccc(-c2ccc3ncnc(N(C)Cc4ccco4)c3c2)c1 | 1260 nM (active) | –
CSc1nc(N)nc(-c2cccs2)c1C#N | 2000 nM (active) | –
CCC(=O)O[C@@]1(C(=O)SCF)[C@@H](C)C[C@H]2[C@@H]3C[C@@H](F)C4=CC(=O)C=C[C@@]4(C)[C@]3(F)[C@@H](O)C[C@]21C | – | -18.3% [at 25.6 µM]
CCCC[C@@H]1CN2[C@H](c3ccc(Br)cc3)[C@@H](C)CC[C@H]2C(=O)O1 | – | -6.09% [at 11.4 µM]
C=C(CC1([C@@H](NP(=O)(c2ccccc2)c2ccccc2)[C@H]2C[C@@H]2CCN(C(=O)OCC)S(=O)(=O)c2ccc(C)cc2)CC1)c1ccccc1 | – | -5.84%
COc1ccccc1-c1nccc(NCc2cccc(C)c2)n1 | 631 nM (active) | –
CCOC(=O)Cc1csc(NC(=O)c2ccc(Cl)nc2)n1 | 10000 nM (active) | –
CCOC(=O)N1CCC(NC(=O)CS(=O)(=O)Cc2nc(-c3cccc(OC)c3)oc2C)CC1 | – | -39%
COCCNc1ncncc1-c1c(C)noc1C | – | -12.6%
CNc1csc(C)c(C)c1=O | 10000 nM (active) | –
CC(=O)OC[C@H]1O[C@@H](ON=C(C)C)[C@H](OC(C)=O)[C@@H](OC(C)=O)[C@H]1OC(C)=O | – | -5.84% [at 11.4 µM]
CSc1c(-c2ccccc2)nc2ccc(Cl)cc2c1C(=O)O | – | 10.5%
CCCCN(CC)S(=O)(=O)c1ccc(C(=O)Nc2nnc(CSC)o2)cc1 | – | -27.9%
Cc1ccc(Cl)cc1N1CCN(S(=O)(=O)c2ccc3c(c2)OCCO3)CC1 | – | -22.6%
CCc1c2c(nc3ccc(OC)cc13)COC2 | 794 nM (active) | –
COc1ccc2[nH]cc(CCNc3cc(-c4ccccc4C)ncn3)c2c1 | 1000 nM (active) | –

SMILES | AC50 | activity, negative = inhibition
CCOC(=O)C1(S(=O)(=O)c2ccccc2)CCN(Cc2ccccc2)CC1 | – | -10.4%
CC1CCN(CCc2nc3cc(NC(=O)NC4CCCCC4)ccc3n2C)CC1 | – | 3.24%
CC(=O)Nc1c(I)c(C(=O)N[C@H]2[C@@H](O)[C@H](O)[C@H](CO)O[C@@H]2O)c(I)c(N(C)C(C)=O)c1I | – | -14.8% [at 25.6 µM]
CC(=O)C[C@H](O)[C@@H](NC(=O)OC(C)(C)C)C(C)C | – | 0.505% [at 11.4 µM]
CCO[P@]1(=O)OC[C@@H]2O[C@H](n3cnc4c(N)ncnc43)[C@H](O)[C@@H]2O1 | – | -15.6% [at 2.29 µM]
Fc1ccc(CSc2ncnc3sc4c(c23)CCCC4)cc1 | 4470 nM (active) | –
CCc1c(C(C)O)oc2ccc3c(C)cc(=O)oc3c12 (stereo unspecified) | 282 nM (active) | –
CC(=O)c1cc(C#N)c(Oc2ccc(F)cc2)nc1C | 2240 nM (active) | –
COc1cccc(/C=c2/s/c(=C(\C#N)C(=O)N3CCOCC3)n(-c3ccccc3)c2=O)c1 | – | -3.78%
C[C@@H](C(=O)O)c1ccc(C[C@@H]2CCCC2=O)cc1 | – | -6.14%
COCc1cc(=O)[nH]c2cc(NC(=O)C(F)(F)F)c(C)cc12 | 11200 nM (active) | –
COc1ccccc1-c1nc(NCc2cccnc2)c2ccccc2n1 | 794 nM (active) | –
NN(CC(=O)O)CC(=O)O | – | 1.78% [at 11.4 µM]
COc1cccc2c1OC1(C)CC2/C(=C(\C)O)C(=O)N1 (stereo unspecified) | – | -14.3%
CCOc1ncccc1C(=O)OCC(=O)Nc1cc(C)ccc1C | 10000 nM (active) | –
Cc1cc(C)c2c(N)c3ccccc3nc2n1 | 2240 nM (active) | –
CC(=O)N1c2ccc(S(=O)(=O)CCC(=O)O)cc2CC1C (stereo unspecified) | – | 3.83%
CNc1ncnc2ccc(-c3ccccc3C#N)cc12 | 1000 nM (active) | –
